Assay results: PubChem BioAssay
Calls of active or inactive are those of the source. Unless noted, the rule behind the calls is not given here.

How the values were obtained:
[1] = resazurin metabolic signal in HepG2 cells – cell-based, resazurin fluorescence, 24 h, PK04 Diversity Set, profiling panel (AID 1172); conditions: HepG2 viability, higher = more signal
[2] = budding yeast growth changes without added modifier – OD600, strain BY4716, 24 h, basal condition, primary screen (AID 1173); conditions: S. cerevisiae BY4716 growth, OD600, 24 h; higher = more signal, called active from +8 up or from −8 down
[3] = viability profiling in MM1S myeloma cells – cell-based, resazurin fluorescence, basal, 24 h, PK04 Diversity Set, profiling panel (AID 1174); conditions: higher = more signal, called active from +8 up or from −8 down;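 note: MM1S multiple myeloma cell line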
[4] = target: Dihydroorotate dehydrogenase (quinone), mitochondrial (Plasmodium falciparum (isolate 3D7)) (UniProt Q08210); assay: inhibition of P. falciparum DHODH – biochemical, C-terminal His tag, absorbance 600 nm, primary screen (AID 1175); conditions: PfDHODH enzyme, DCIP absorbance 600 nm; higher = more signal, called active from +8 up or from −8 down;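 note: recombinant parasite enzyme with a five histidine tag at its C terminus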
Dihydroorotate dehydrogenase (quinone), mitochondrial (Plasmodium falciparum (isolate 3D7)), sequence (Q08210 whole entry, looked up): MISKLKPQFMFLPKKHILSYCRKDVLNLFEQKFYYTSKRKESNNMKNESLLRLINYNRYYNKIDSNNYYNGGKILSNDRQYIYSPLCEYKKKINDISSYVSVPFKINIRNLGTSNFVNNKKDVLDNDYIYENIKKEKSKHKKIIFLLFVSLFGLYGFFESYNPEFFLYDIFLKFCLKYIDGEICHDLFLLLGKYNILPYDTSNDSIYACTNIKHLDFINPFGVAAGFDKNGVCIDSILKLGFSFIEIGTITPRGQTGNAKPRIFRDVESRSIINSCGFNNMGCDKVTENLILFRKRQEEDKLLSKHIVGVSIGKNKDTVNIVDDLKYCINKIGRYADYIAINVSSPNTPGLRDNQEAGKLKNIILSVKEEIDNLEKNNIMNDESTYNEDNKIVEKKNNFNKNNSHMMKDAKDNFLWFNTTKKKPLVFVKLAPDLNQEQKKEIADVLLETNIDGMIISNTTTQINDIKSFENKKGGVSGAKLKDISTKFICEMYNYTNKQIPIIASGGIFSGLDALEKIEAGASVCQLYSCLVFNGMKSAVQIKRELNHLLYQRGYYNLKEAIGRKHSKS

[5] = inhibition of PAO1 biofilm formation – strain PAO1, LB-PBS medium, absorbance 600 nm, primary screen (AID 1176); conditions: P. aeruginosa PAO1 growth/biofilm, A600, 12 h; higher = more signal
[6] = growth modulation of vineyard yeast isolate – strain RM11-1a, OD600, basal, 24 h, primary screen (AID 1177);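 note: cultures grown under basal conditions with no added stressor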; conditions: S. cerevisiae RM11-1a growth, OD600, 24 h; higher = more signal, called active from +8 up or from −8 down
[7] = growth of efflux-deficient E. coli DRC39 – strain DRC39, OD650, 24 h, E. coli filamentation inducers, primary screen (AID 1178);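 note: growth measured as culture turbidity by optical density at 650 nm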; conditions: E. coli DRC39 acrAB, higher = more signal, called active from +8 up or from −8 down
[8] = growth of efflux-deficient E. coli DRC39 – strain DRC39, OD650, 48 h, E. coli filamentation inducers, primary screen (AID 1179);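 note: screen aims at cell division blockers that make cells filament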; conditions: E. coli DRC39 delta-acrAB growth, higher = more signal, called active from +8 up or from −8 down
[9] = viability profiling in RPMI8226 myeloma cells – cell-based, resazurin fluorescence, basal, 24 h, PK04 Diversity Set, profiling panel (AID 1180); conditions: higher = more signal;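 note: RPMI8826 multiple myeloma cell line at 5000 cells per well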
[10] = target: E3 ubiquitin-protein ligase XIAP (Homo sapiens) (UniProt P98170); assay: small molecules binding XIAP protein – biophysical, small-molecule microarray, fluorescence 635 nm, primary screen (AID 1181); conditions: higher = more signal;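 note: score merges 667 nm emission and signal to noise over triplicate slides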
E3 ubiquitin-protein ligase XIAP (Homo sapiens), sequence (P98170 whole entry, looked up, the tested form may be a part): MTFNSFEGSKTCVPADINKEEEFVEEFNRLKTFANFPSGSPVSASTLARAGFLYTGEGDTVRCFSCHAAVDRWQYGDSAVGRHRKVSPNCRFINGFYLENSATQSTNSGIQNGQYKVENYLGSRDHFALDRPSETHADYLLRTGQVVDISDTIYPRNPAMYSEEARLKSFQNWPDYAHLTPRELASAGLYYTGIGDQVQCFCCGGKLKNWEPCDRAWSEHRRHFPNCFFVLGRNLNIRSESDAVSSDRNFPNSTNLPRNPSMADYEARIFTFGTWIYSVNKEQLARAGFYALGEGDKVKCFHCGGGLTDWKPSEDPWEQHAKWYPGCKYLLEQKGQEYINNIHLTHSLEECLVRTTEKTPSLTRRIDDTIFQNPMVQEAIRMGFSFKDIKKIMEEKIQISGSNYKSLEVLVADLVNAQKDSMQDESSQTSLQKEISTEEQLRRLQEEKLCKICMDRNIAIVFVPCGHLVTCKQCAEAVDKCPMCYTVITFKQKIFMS

[11] = tested on: XIP peptide (Xip251-270) binding; assay: XIP fragment 251-270 binding compounds – biochemical, small-molecule microarray, fluorescence 635/667 nm, 0.1 µg/mL protein, primary screen (AID 1182); conditions: fluorescent protein binding, 635 nm, higher = more signal, called active from +8 up or from −8 down
XIP peptide (Xip251-270) = assay: compounds binding XIP fragment 251-270 – biochemical, small-molecule microarray, fluorescence 635/667 nm, 0.5 µg/mL protein, primary screen (AID 1183); conditions: fluorescence 635 nm, higher = more signal
[12] = blood-stage malaria parasite viability loss – strain 3D7, DAPI fluorescence, 100 nL, primary screen (AID 1184);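 note: parasites grown inside human red blood cells in medium with human serum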; conditions: P. falciparum 3D7 growth, 3 d, higher = more signal
[13] = target: Homeobox protein Hox-A13 (Mus musculus) (UniProt Q62424); assay: disruptors of Hoxa13 oligonucleotide interaction – biochemical, fluorescence polarization, labeled oligonucleotide, primary screen (AID 1185); conditions: Hoxa13:DNA binding, 15 min, higher = more signal, called active from +8 up or from −8 down
Homeobox protein Hox-A13 (Mus musculus), sequence (Q62424 whole entry, looked up): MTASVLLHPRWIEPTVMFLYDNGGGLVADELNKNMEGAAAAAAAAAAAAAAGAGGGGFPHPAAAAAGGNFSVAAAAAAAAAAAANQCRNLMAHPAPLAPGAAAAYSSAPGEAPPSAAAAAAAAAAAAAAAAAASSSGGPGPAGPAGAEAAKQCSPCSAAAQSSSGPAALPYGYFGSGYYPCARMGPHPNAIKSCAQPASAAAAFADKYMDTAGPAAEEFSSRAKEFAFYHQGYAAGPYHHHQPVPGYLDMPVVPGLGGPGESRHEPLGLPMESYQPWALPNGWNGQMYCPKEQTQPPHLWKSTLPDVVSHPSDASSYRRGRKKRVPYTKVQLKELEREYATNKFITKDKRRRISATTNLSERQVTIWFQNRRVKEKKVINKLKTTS

[14] = blockers of DNA damage checkpoint Chk1 activation – imaging, HeLa, hydroxyurea, phospho-Chk1 antibody, percent positive cells, primary screen (AID 1186); conditions: hydroxyurea-induced phospho-Chk1 immunofluorescence imaging, higher = more signal
[15] = blockers of DNA damage checkpoint Chk1 activation – imaging, HeLa, hydroxyurea, phospho-Chk1 nuclear intensity, primary screen (AID 1187); conditions: hydroxyurea-induced phospho-Chk1 immunofluorescence imaging, higher = more signal

SMILES | z-score [1] | z-score [2] | z-score [3] | composite z-score [4] | z-score [5] | z-score [6] | z-score [7] | z-score [8] | z-score [9] | composite z-score [10] | composite z-score [11] | composite z-score (XIP peptide (Xip251-270)) | z-score [12] | z-score [13] | z-score [14] | z-score [15]
CCN(CC)c1ccc(N2CC=CC34O[C@@H]5/C=C\CCC(C)OC(=O)C5[C@H]3C(=O)N(CCCCCO)[C@@H]4C2=O)cc1 (some centres undefined) | 0.18 | -0.596 (inactive) | 0.603 (inactive) | 0.513 (inactive) | -0.469 (inactive) | -0.147 (inactive) | 0.95 (inactive) | 1.1 (inactive) | 0.802 | -0.161 | -0.474 (inactive) | 0.102 | -0.0194 | -5.39 (inactive) | 0.489 (inactive) | 0.673 (inactive)
COCCCNC(=O)[C@@H]1c2ccccc2C(=O)N(Cc2ccccc2)[C@H]1c1ccc(CO)cc1 | 0.0319 | -0.141 (inactive) | 0.0771 (inactive) | -0.62 (inactive) | 0.0993 (inactive) | -0.575 (inactive) | 0.38 (inactive) | 0.0879 (inactive) | 0.279 | -0.0663 | -0.267 (inactive) | 0.401 | 0.207 | -1.77 (inactive) | -0.0813 (inactive) | -0.452 (inactive)
COCCOC(=O)N1C(=O)[C@@]2(c3cc(C#CC4=CCCCC4)ccc31)[C@H](C(N)=O)[C@H]1C(=O)O[C@H](c3ccccc3)[C@H](c3ccccc3)N1[C@@H]2c1ccc(O)cc1 | -0.495 | -0.268 (inactive) | -2.03 (inactive) | -1.37 (inactive) | 1.37 (inactive) | -1.07 (inactive) | 0.273 (inactive) | 1.03 (inactive) | -4.15 | -0.223 | 1.79 (inactive) | 0.769 | 0.55 | -0.393 (inactive) | -0.371 (inactive) | -0.552 (inactive)
CCOC(=O)C[C@H]1[C@H](OC(=O)c2ccc(-c3ccccc3)cc2)[C@@H](NC(=O)c2ccccc2)c2cc(OCCCO)ccc2N1C(=O)c1ccc2ccccc2n1 | -0.471 | 0.171 (inactive) | -0.397 (inactive) | -0.12 (inactive) | -0.17 (inactive) | -0.888 (inactive) | 0.27 (inactive) | 0.256 (inactive) | -0.258 | 0.132 | 0.304 (inactive) | 0.0388 | 1.24 | -1.19 (inactive) | -0.0348 (inactive) | -0.234 (inactive)
COCCOC(=O)N1C(=O)[C@@]2(c3cc(C#CCCO)ccc31)[C@H](c1ccc(O)cc1)N1[C@H](c3ccccc3)[C@H](c3ccccc3)OC(=O)[C@H]1[C@@H]2C(=O)N1CCN(c2ncccn2)CC1 | 1.36 | 0.467 (inactive) | -0.0402 (inactive) | -0.235 (inactive) | 0.541 (inactive) | 0.035 (inactive) | -0.235 (inactive) | -0.62 (inactive) | 0.783 | 0.17 | 0.729 (inactive) | 0.831 | -1.13 | -2.37 (inactive) | -0.264 (inactive) | -0.0303 (inactive)
CCCCCCc1nc(-c2ccc(-c3ccc(Cl)c(Cl)c3)o2)cc2c1[Si](C(C)C)(C(C)C)O[C@H]2c1ccccc1 | 1.32 | -0.911 (inactive) | 0.551 (inactive) | -0.206 (inactive) | -0.771 (inactive) | -0.361 (inactive) | 0.708 (inactive) | 0.447 (inactive) | 0.0719 | -0.0641 | 2.93 (inactive) | 0.393 | -1.3 | -1.4 (inactive) | -0.682 (inactive) | -0.449 (inactive)
N#Cc1ccc(C(O)C2C=CC3C(=O)N(c4ccccc4)C(=O)C3N2Nc2ccccc2F)cc1 (centres undefined) | 1.46 | -2.13 (inactive) | 0.55 (inactive) | 0.775 (inactive) | 0.0083 (inactive) | -0.402 (inactive) | -0.227 (inactive) | 0.692 (inactive) | 0.148 | 0.205 | 0.339 (inactive) | 0.749 | -0.85 | -3.57 (inactive) | -0.395 (inactive) | -0.0743 (inactive)
COC(=O)[C@]1(CCC(=O)OC(C)(C)C)N=C(c2ccc(OCCCO)cc2)O[C@@H]1c1ccccc1 | -0.134 | -0.761 (inactive) | -0.671 (inactive) | -0.134 (inactive) | 0.438 (inactive) | 0.504 (inactive) | 3.37 (inactive) | 0.648 (inactive) | -1.47 | 0.153 | 1.87 (inactive) | 0.761 | -2.31 | -4.4 (inactive) | -0.621 (inactive) | -0.545 (inactive)
COCCOC(=O)N1C(=O)[C@@]2(c3ccccc31)[C@H](C(=O)N1CCCCCCC1)[C@H]1C(=O)O[C@H](c3ccccc3)[C@H](c3ccccc3)N1[C@@H]2c1ccc(OCCO)cc1 | -0.329 | 1.79 (inactive) | -0.44 (inactive) | 1.15 (inactive) | 2.29 (inactive) | 2.47 (inactive) | -0.643 (inactive) | -0.623 (inactive) | -0.281 | 2.5 | 6.55 (inactive) | 0.992 | -2.03 | -15.8 (active) | -0.261 (inactive) | -0.268 (inactive)
